Data reported in PubChem BioAssay (Tox21).
Results filed as inconclusive are left out. Where a call stands in place of a potency, no number is given. Unmarked numbers belong to inactive results. Calls of active or inactive are those of the source. Unless noted, calls come from the whole dose curve; as a rule, active = well fitted curve in the direction sought with a large enough effect in the repeat runs; inconclusive = weak or mixed curves; inactive = no such curve, though single readings can be large; an effect the other way counts as inactive or inconclusive.

Legend:
[1] = qHTS assay to identify small molecule antagonists of the thyroid receptor (TR) signaling pathway - cell viability counter screen (AID 743064); note: nearly all actives have a fitted effect of over 50% in size
In short: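 GH3.TRE-Luc cells, 4 h pre-plating; cpd + T3 1 nM final; 37 °C 23.5 h; CellTiter-Fluor 30 min; fluorescence read.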

[2] = qHTS assay to identify small molecule antagonists of the thyroid receptor (TR) signaling pathway (AID 743065); note: series mostly up to about 70 µM; nearly all actives have a fitted effect of over 55% in size
In short: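 GH3.TRE-Luc rat pituitary cells (two TREs driving luciferase) were dosed with compound, then stimulated with 1 nM T3 (final) for 23.5 h at 37 C. ONE-Glo luminescence was the read-out, with CellTiter-Fluor fluorescence as the cytotoxicity counter-screen.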

[3] = test system: thyroid hormone receptor (rat, GH3 cells); experiment: qHTS assay to identify small molecule agonists of the thyroid receptor (TR) signaling pathway (AID 743066; calls by dose curve)
[4] = molecular target: Estrogen receptor (Homo sapiens) (UniProt P03372); experiment: qHTS assay to identify small molecule antagonists of the estrogen receptor alpha (ER-alpha) signaling pathway (AID 743069; active = well fitted curve in the direction sought with a large enough effect in the signal ratio in the repeat runs, not every such curve was filed as active; the % refers to the signal ratio)
In short: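 In this cell-based reporter format, GripTite HEK293 cells harbouring ER-alpha-UAS-bla were grown overnight with 2% charcoal-stripped FBS, dosed with DMSO-dissolved compounds, then challenged with 17beta-estradiol. After 18 hr at 37C, beta-lactamase activity was detected by FRET fluorescence.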

[5] = qHTS assay to identify small molecule antagonists of the estrogen receptor alpha (ER-alpha) signaling pathway - cell viability counter screen (AID 743074; calls by dose curve; note: nearly all actives have a fitted effect of over 45% in size)
[6] = molecular target: Estrogen receptor (Homo sapiens) (UniProt P03372); experiment: qHTS assay to identify small molecule agonists of the estrogen receptor alpha (ER-alpha) signaling pathway (AID 743075; calls by dose curve; note: potency is the fitted concentration of half-maximal effect)
[7] = molecular target: Estrogen receptor (Homo sapiens) (UniProt P03372); experiment: qHTS assay to identify small molecule agonists of the estrogen receptor alpha (ER-alpha) signaling pathway using the BG1 cell line (AID 743079); note: nearly all actives have a fitted effect of over 20% in size; note: potency is the fitted concentration of half-maximal effect
[8] = qHTS assay to identify small molecule antagonists of the estrogen receptor alpha (ER-alpha) signaling pathway using the BG1 cell line (AID 743080; calls by dose curve;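 note: BG1 cells stimulated with 17beta-estradiol alongside compound; series mostly up to about 70 µM; nearly all actives have a fitted effect of over 25% in size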)
In short: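 Endogenous full-length ER-alpha in BG1-Luc-4E2 cells drives a stably integrated 4×ERE luciferase gene; compounds were tested against 17beta-estradiol over 21.5 h, with luminescence and multiplexed viability fluorescence recorded.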

[9] = qHTS assay to identify small molecule antagonists of the estrogen receptor alpha (ER-alpha) signaling pathway using the BG1 cell line - cell viability counter screen (AID 743081);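 note: compound given together with 17beta-estradiol as the ER stimulus; series mostly up to about 70 µM; nearly all actives have a fitted effect of over 45% in size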
Aromatase (Homo sapiens) = Aromatase (Homo sapiens) (UniProt P11511); experiment: qHTS assay to identify aromatase inhibitors (AID 743083); note: series mostly up to about 70 µM; nearly all actives have a fitted effect of over 55% in size
[10] = qHTS assay to identify aromatase inhibitors - cell viability counter screen (AID 743084);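 note: cells stimulated with testosterone during compound exposure; nearly all actives have a fitted effect of over 55% in size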
[11] = molecular target: Aryl hydrocarbon receptor (Homo sapiens) (UniProt P35869); experiment: qHTS assay to identify small molecule that activate the aryl hydrocarbon receptor (AhR) signaling pathway (AID 743085);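 note: HG2L7.5c1 human HepG2 liver cells with stably integrated DRE-driven firefly reporter; series mostly up to about 70 µM; nearly all actives have a fitted effect of over 15% in size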
In short: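 Luminescence read-out: ONE-Glo reagent, 30 min at room temperature, in HG2L7.5c1 HepG2 reporter cells treated 24 h at 37C. Viability was measured beforehand by CellTiter-Fluor fluorescence after 30 min at 37C.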

[12] = qHTS assay to identify small molecule that activate the aryl hydrocarbon receptor (AhR) signaling pathway - cell viability counter screen (AID 743086);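 note: HepG2 liver cells carrying the AhR DRE luciferase reporter; series mostly up to about 70 µM; nearly all actives have a fitted effect of over 45% in size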
In short: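 HepG2-AhR-luc (HG2L7.5c1) cells, 4000/well, treated 24 h at 37 C with compound; viability measured as CellTiter-Fluor fluorescence after 30 min in the same wells as the luciferase read.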

[13] = molecular target: Peroxisome proliferator-activated receptor gamma (Homo sapiens) (UniProt P37231); experiment: qHTS assay to identify small molecule agonists of the peroxisome proliferator-activated receptor gamma (PPARg) signaling pathway (AID 743094; active = well fitted activation curve with a large enough effect in the signal ratio in the repeat runs, not every such curve was filed as active; the % refers to the signal ratio)
In short: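 Agonist activity was taken from a beta-lactamase reporter (FRET substrate, 1 h at room temperature) in HEK293H cells carrying a PPARg UAS-bla construct. Compounds in DMSO were incubated 17 h at 37C after a 5 h cell pre-incubation.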

[14] = qHTS assay to identify small molecule antagonists of the peroxisome proliferator-activated receptor gamma (PPARg) signaling pathway - cell viability counter screen (AID 743194); note: nearly all actives have a fitted effect of over 55% in size
In short: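 Cytotoxicity counter screen in PPARg-bla HEK293H cells, same wells as reporter assay. Compounds plus 50 nM rosiglitazone (final) for 17 h at 37 C, then viability read by CellTiter-Glo luminescence.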

[15] = qHTS assay for small molecule agonists of the antioxidant response element (ARE) signaling pathway - cell viability counter screen (AID 743203; calls by dose curve; note: nearly all actives have a fitted effect of over 55% in size)
In short: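 Viability counter screen: CellTiter-Glo luminescence, read after 30 min at room temperature, in ARE-bla HepG2 wells. Compound exposure lasted 16 h at 37C/5% CO2, following a 5 h pre-incubation of the cells after plating.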

[16] = qHTS assay for small molecule activators of the heat shock response signaling pathway - cell viability counter screen (AID 743209); note: nearly all actives have a fitted effect of over 50% in size
In short: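 Cytotoxicity counter screen run in the same wells as the heat-shock bla reporter assay: HeLa HSE-bla cells, 5 h compound exposure at 37 C, viability read by CellTiter-Glo luminescence.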

[17] = qHTS assay for small molecule activators of the heat shock response signaling pathway (AID 743210; active = well fitted activation curve with a large enough effect in the signal ratio in the repeat runs, with a control signal flat, not every such curve was filed as active; the % refers to the signal ratio;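 note: HeLa cells with beta-lactamase reporter driven by heat shock elements; series mostly up to about 63 µM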)
In short: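 Following overnight attachment, HSE-bla HeLa cells received test compounds for 5 h at 37 C; beta-lactamase activity was then detected via FRET substrate fluorescence.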

[18] = molecular target: Peroxisome proliferator-activated receptor gamma (Homo sapiens) (UniProt P37231); experiment: qHTS assay to identify small molecule antagonists of the peroxisome proliferator-activated receptor gamma (PPARg) signaling pathway (AID 743191; calls by dose curve; note: series mostly up to about 63 µM; nearly all actives have a fitted effect of over 30% in size)
In short: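 GeneBLAzer PPARg UAS-bla HEK293H cells, 5 h post-plating, exposed to compounds 17 h at 37C. LiveBLAzer B/G FRET substrate added for 1 h at room temperature; beta-lactamase reporter read by fluorescence intensity.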

[19] = qHTS assay for small molecule agonists of the antioxidant response element (ARE) signaling pathway (AID 743202; active = well fitted activation curve with a large enough effect in the signal ratio in the repeat runs, not every such curve was filed as active; the % refers to the signal ratio)
In short: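 HepG2 ARE-bla cells; 16 h treatment at 37 C; FRET-based beta-lactamase fluorescence read after 2 h substrate incubation at room temperature.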

Chain of Peroxisome proliferator-activated receptor gamma (Homo sapiens) (P37231 whole entry, looked up): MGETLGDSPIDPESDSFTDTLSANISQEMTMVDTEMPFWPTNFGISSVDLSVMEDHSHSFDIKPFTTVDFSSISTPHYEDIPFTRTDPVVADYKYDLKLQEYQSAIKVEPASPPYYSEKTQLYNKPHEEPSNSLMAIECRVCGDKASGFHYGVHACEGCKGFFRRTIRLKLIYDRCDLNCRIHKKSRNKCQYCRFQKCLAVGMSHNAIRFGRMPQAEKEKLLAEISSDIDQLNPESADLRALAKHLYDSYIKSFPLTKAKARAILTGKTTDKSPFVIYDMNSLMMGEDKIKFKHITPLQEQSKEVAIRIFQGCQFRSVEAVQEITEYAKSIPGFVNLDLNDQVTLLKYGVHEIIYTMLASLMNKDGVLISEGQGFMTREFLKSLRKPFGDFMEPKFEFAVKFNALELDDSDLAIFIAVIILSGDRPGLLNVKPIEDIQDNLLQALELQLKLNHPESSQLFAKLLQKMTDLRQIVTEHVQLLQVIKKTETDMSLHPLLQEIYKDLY
Chain of Aryl hydrocarbon receptor (Homo sapiens) (P35869 whole entry, looked up): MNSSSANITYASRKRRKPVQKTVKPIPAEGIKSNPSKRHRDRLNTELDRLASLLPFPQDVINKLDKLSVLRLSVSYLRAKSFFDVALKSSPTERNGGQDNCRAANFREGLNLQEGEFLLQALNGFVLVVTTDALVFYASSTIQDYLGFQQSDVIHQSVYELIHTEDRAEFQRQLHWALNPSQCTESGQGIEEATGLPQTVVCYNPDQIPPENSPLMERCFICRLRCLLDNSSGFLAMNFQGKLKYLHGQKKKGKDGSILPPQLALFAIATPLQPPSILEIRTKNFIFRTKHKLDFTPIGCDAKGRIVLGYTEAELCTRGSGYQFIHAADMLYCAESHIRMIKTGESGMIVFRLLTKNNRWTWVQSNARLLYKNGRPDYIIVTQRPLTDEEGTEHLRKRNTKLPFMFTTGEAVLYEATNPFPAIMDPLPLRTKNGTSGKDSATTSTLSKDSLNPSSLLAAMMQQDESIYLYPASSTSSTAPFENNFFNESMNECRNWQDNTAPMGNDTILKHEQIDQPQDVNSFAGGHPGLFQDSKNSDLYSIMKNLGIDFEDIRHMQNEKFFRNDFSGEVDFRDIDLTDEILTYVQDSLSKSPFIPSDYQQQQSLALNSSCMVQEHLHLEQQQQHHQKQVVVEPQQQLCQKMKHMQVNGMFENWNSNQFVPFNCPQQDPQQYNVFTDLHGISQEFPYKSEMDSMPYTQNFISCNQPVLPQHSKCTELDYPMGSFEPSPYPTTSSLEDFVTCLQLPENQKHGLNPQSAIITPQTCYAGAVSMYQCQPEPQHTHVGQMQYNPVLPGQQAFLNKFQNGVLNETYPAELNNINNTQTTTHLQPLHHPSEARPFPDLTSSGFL
Chain of Aromatase (Homo sapiens) (P11511 whole entry, looked up): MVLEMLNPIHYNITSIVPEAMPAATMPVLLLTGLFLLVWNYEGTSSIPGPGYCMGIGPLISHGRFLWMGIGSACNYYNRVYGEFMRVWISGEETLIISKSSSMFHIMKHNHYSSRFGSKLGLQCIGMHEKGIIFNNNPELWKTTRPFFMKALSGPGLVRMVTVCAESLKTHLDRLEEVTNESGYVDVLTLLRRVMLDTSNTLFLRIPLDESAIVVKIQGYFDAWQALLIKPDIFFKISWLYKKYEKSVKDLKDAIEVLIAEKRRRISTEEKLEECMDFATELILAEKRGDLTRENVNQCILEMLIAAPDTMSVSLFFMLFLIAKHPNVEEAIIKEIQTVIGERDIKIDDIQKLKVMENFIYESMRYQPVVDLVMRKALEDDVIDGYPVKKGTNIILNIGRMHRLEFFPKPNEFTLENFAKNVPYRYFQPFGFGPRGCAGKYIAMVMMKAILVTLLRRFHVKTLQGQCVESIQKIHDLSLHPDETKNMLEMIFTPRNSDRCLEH
Chain of Estrogen receptor (Homo sapiens) (P03372 whole entry, looked up): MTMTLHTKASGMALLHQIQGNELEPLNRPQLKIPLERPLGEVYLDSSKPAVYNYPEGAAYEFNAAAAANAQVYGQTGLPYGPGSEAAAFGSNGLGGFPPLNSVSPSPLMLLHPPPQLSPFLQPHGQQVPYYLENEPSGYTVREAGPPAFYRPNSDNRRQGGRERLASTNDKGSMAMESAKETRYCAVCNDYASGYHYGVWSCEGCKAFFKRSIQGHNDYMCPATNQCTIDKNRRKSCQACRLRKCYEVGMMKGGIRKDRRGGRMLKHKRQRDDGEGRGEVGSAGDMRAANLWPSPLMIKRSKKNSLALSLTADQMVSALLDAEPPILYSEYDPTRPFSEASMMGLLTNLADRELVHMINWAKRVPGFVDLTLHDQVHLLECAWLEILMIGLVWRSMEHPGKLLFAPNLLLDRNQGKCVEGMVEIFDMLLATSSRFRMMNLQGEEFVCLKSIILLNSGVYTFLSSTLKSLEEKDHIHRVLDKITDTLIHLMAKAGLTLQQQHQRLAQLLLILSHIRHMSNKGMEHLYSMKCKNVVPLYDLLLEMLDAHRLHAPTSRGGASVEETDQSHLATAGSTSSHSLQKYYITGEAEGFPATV

SMILES | Potency [1] | Potency [2] | Potency [3] | Potency [4] | Potency [5] | Potency [6] | Potency [7] | outcome [8] | outcome [9] | outcome (Aromatase (Homo sapiens)) | Potency [10] | Potency [11] | Potency [12] | outcome [13] | outcome [14] | outcome [15] | outcome [16] | outcome [17] | Potency [18] | Potency [19]
CO[Si](CCCCl)(OC)OC | inactive | inactive | inactive | inactive | inactive | inactive | inactive | inactive | inactive | inactive | inactive | inactive | inactive | inactive | inactive | inactive | inactive | inactive |  | 
CC(C)(C)NCCO | inactive | inactive | inactive | inactive | inactive | inactive | inactive | inactive | inactive | inactive | inactive |  | inactive | inactive | inactive | inactive | inactive |  | inactive | inactive
CC1CCC(C(C)(C)S)C(=O)C1 (stereo not drawn) | inactive | inactive | inactive | inactive | inactive | inactive | inactive | inactive | inactive | inactive | inactive | inactive | inactive | inactive | inactive |  | inactive | inactive | inactive | 
CC(=O)/C=C/c1ccco1 | inactive | inactive | inactive | inactive | inactive | inactive | inactive | inactive | inactive | inactive | inactive | inactive |  | inactive | inactive | inactive | inactive | inactive |  | inactive
O=C(COCCOCCOCC(=O)Nc1c(I)cc(I)c(C(=O)O)c1I)Nc1c(I)cc(I)c(C(=O)O)c1I | inactive | inactive | inactive | inactive | inactive | inactive | inactive | inactive | inactive | inactive | inactive |  | inactive | inactive | inactive | inactive | inactive |  | inactive | inactive
Cc1ccccc1OCC1CO1 (stereo not drawn) | inactive | inactive | inactive | inactive | inactive | inactive | inactive | inactive | inactive | inactive | inactive | inactive |  | inactive | inactive | inactive | inactive | inactive | inactive | inactive
O=CN1CCOCC1 | inactive | inactive | inactive | inactive | inactive | inactive | inactive | inactive | inactive | inactive | inactive | inactive |  | inactive | inactive | inactive | inactive | inactive | inactive | inactive
CC(=O)OC(C)c1ccccc1 (stereo not drawn) | inactive | inactive | inactive | inactive | inactive | inactive | inactive | inactive | inactive | inactive | inactive | inactive | inactive | inactive | inactive | inactive | inactive | inactive |  | inactive
CC(C)COC(=O)CC(C(=O)OCC(C)C)S(=O)(=O)O (stereo not drawn) | inactive | inactive | inactive | inactive | inactive | inactive | inactive | inactive | inactive | inactive | inactive | inactive | inactive | inactive | inactive |  | inactive | inactive | inactive | 
CCC(CO)CO | inactive | inactive | inactive | inactive | inactive | inactive | inactive | inactive | inactive | inactive | inactive | inactive |  | inactive |  | inactive | inactive |  | inactive | inactive
CCCCCCCCCCCCC | inactive | inactive | inactive | inactive | inactive | inactive | inactive | inactive | inactive | inactive | inactive | inactive | inactive | inactive | inactive |  | inactive |  | inactive | 
CCS(=O)(=O)CCn1c([N+](=O)[O-])cnc1C | inactive | inactive | inactive | inactive | inactive | 10.2 µM [activator] (active) | 2.27 µM (active) | inactive | inactive | inactive | inactive | inactive | inactive | inactive | inactive | inactive | inactive |  |  | inactive
CCC(=O)c1ccc(O)cc1 | inactive | inactive | inactive | inactive | inactive | inactive | inactive | inactive | inactive | inactive | inactive | inactive | inactive | inactive | inactive |  | inactive | inactive | inactive | 
CC(C)CCCC(C)CC=O (stereo not drawn) | inactive | inactive | inactive | inactive | inactive | inactive | inactive | inactive | inactive | inactive | inactive | inactive | inactive | inactive | inactive | inactive | inactive |  |  | inactive
